Experimental data from PubChem BioAssay.
For part of these data: Entries with a potency or affinity are not part of this list. Active and inactive are the calls of the source. Unless noted, how the calls were made is not given here.

Key:
[1] = antimalarial activity against Dd2 strain (AID 2302;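 active means growth inhibition above 50% at the single 2 µM test dose, taken to imply half-maximal potency below 2 µM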;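 further: 0% = DMSO untreated growth and 100% = chloroquine plus artemisinin killed control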); details: P. falciparum Dd2 in RBCs, LDH growth readout, 72 h; at 2 µM; active compounds read high
[2] = HepG2 cytotoxicity, primary screen, cytotoxicity control for P. falciparum antimalarial project, cell-based, ATP luminescence (AID 2303;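 active means inhibition above 50%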;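 further: 0% = DMSO wells and 100% = digitonin-killed cells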); details: HepG2 viability, 24-48 h, at 10 µM, active compounds read high
[3] = target: L-lactate dehydrogenase (Plasmodium falciparum (isolate CDC / Honduras)) (UniProt Q27743); experiment: PfLDH activity inhibition – cell lysate, 3D7 strain, counter-screen for P. falciparum growth inhibition project (AID 2304);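 further: 0% = vehicle and 100% = reference inhibitor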; details: P. falciparum 3D7 crude extract, LDH APAD/NBT absorbance; at 2 µM; active compounds read high
[4] = inhibition of 3D7 malaria parasite growth – strain 3D7 (AID 2306);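 further: 0% = DMSO wells and 100% = chloroquine plus artemisinin control wells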; details: P. falciparum 3D7 erythrocytic growth, LDH absorbance, 72 h; at 2 µM; active compounds read high
[5] = target: Calcium-dependent protein kinase 1 (Plasmodium falciparum (isolate 3D7)) (UniProt P62344); experiment: PfCDPK1 kinase inhibitors, biochemical, TCAMS library (AID 1159585; cut-off not given, nearly all actives have IC50 up to about 0.98 µM;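 further: inhibitors leave more ATP so luminescence rises with inhibition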); details: recombinant PfCDPK1, Kinase-Glo ATP depletion luminescence
[6] = target: Plasmodium falciparum protein kinase 6 (PK6, PF3D7_1337100) (UniProt Q8IDW1); experiment: PfPK6 kinase inhibitors, biochemical, TCAMS library (AID 1159586); details: recombinant PfPK6, Kinase-Glo ATP depletion luminescence
[7] = target: Protein kinase 7 (PK7), Plasmodium falciparum 3D7 (PF3D7_0213400) (UniProt Q7YTF7); experiment: inhibition of Plasmodium PK7 catalytic activity – biochemical, TCAMS antimalarial set, Kinase-Glo luminescence (AID 1159587); details: recombinant PfPK7, Kinase-Glo ATP depletion luminescence
[8] = target: Calcium-dependent protein kinase 4 (Plasmodium falciparum (isolate 3D7)) (UniProt Q8IBS5); experiment: PfCDPK4 kinase inhibitors, biochemical, TCAMS library (AID 1159588; cut-off not given, nearly all actives have IC50 up to about 0.91 µM); details: recombinant PfCDPK4, Kinase-Glo ATP depletion luminescence
Sequence of Calcium-dependent protein kinase 4 (Plasmodium falciparum (isolate 3D7)) (Q8IBS5 whole entry, looked up): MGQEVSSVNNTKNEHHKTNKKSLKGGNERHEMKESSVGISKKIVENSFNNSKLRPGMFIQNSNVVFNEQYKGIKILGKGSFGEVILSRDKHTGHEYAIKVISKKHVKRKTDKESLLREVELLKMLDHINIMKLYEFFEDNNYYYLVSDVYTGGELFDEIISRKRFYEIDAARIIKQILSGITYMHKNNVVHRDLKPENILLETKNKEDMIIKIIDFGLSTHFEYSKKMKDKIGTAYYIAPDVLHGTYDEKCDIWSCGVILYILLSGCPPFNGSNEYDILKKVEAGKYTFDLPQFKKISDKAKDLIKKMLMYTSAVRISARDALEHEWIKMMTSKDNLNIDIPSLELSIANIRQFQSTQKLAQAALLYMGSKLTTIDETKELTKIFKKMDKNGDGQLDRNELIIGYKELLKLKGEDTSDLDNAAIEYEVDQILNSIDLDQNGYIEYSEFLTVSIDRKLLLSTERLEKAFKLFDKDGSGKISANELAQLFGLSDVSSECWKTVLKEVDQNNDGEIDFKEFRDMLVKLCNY

Sequence of Protein kinase 7 (PK7), Plasmodium falciparum 3D7 (PF3D7_0213400) (Q7YTF7 1-343): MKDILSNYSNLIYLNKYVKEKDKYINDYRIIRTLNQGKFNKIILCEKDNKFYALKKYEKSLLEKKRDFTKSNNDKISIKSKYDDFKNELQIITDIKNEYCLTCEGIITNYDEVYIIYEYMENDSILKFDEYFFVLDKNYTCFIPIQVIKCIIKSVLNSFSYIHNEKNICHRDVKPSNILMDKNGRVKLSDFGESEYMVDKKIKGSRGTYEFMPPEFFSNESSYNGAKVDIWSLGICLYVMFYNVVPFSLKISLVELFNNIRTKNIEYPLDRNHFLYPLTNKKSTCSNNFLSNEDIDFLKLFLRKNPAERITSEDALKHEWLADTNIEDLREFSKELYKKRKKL
Sequence of Plasmodium falciparum protein kinase 6 (PK6, PF3D7_1337100) (Q8IDW1 1-305): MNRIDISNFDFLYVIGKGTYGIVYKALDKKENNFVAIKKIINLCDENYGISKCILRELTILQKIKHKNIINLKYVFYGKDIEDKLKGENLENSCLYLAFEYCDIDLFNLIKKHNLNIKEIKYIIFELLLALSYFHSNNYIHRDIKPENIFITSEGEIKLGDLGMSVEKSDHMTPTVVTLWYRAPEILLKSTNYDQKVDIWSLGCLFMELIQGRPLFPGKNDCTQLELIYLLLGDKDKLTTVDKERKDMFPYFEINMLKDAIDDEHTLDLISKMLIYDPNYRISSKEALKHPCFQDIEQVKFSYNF
Sequence of Calcium-dependent protein kinase 1 (Plasmodium falciparum (isolate 3D7)) (P62344 whole entry, looked up): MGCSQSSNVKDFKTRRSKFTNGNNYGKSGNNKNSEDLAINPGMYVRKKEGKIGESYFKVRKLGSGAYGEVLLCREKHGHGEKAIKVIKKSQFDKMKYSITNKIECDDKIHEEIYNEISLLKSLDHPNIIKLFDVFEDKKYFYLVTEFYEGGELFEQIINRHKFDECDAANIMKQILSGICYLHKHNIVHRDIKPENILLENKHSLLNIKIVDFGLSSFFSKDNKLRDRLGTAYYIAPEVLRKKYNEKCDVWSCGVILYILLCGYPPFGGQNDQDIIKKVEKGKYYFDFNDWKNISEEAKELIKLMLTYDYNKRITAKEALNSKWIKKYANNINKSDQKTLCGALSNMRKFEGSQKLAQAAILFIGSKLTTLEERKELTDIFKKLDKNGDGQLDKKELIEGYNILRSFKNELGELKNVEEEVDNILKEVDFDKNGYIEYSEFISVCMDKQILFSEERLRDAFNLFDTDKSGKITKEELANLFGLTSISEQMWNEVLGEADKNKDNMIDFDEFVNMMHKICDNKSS
Sequence of L-lactate dehydrogenase (Plasmodium falciparum (isolate CDC / Honduras)) (Q27743 whole entry, looked up): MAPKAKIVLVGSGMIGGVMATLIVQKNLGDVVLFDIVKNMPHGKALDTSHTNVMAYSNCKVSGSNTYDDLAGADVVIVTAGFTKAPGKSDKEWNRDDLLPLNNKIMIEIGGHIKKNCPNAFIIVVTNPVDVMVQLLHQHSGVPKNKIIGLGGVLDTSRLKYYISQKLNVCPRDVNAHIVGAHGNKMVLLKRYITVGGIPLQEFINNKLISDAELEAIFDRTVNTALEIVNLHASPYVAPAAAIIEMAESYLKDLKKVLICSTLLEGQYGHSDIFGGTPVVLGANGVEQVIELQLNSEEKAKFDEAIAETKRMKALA

O=[N+]([O-])c1ccc2ncnc(Nc3ccc(F)c(Cl)c3)c2c1
active: growth inhibition [1] 65% | growth inhibition [4] 100%
inactive: inhibition [2] -1% | inhibition [3] 0% | outcome [5] | outcome [6] | outcome [7] | outcome [8]

O=C(Nc1ccc(F)cc1F)NC1CCN(c2ccnc3cc(Cl)ccc23)C1 (configuration not stated)
inactive: inhibition [2] 25% | inhibition [3] 1% | outcome [5] | outcome [6] | outcome [7] | outcome [8]
active: growth inhibition [1] 82% | growth inhibition [4] 100%

COc1cccc(Cc2c(C)nc3nc(N)nc(N)c3c2C)c1
active: inhibition [2] 65% | growth inhibition [4] 95%
inactive: growth inhibition [1] 1% | inhibition [3] -2% | outcome [5] | outcome [6] | outcome [7] | outcome [8]

O=C(OCC1CCN(Cc2ccccc2)C1)c1ccc(Cl)cc1 (configuration not stated)
inactive: growth inhibition [1] 4% | inhibition [2] -3% | inhibition [3] 3% | outcome [5] | outcome [6] | outcome [7] | outcome [8]
active: growth inhibition [4] 100%

O=C(/C=C/c1ccc(Cl)c(Cl)c1)NCCCCCCN1CCCN(C(=O)Nc2ccc(C(F)(F)F)cc2)CC1
inactive: growth inhibition [1] 25% | inhibition [2] 47% | inhibition [3] -8% | outcome [5] | outcome [6] | outcome [7] | outcome [8]
active: growth inhibition [4] 100%

C[C@@]12C[C@@H](Nc3nc(NCCc4ccc(O)cc4)nc(N4CCNCC4)n3)C[C@@H](C1)c1cccc(Cl)c1O2
inactive: growth inhibition [1] 47% | inhibition [3] 4% | outcome [5] | outcome [6] | outcome [7] | outcome [8]
active: inhibition [2] 92% | growth inhibition [4] 101%

NC(=O)c1cccc(Nc2nccc(Nc3ccc(Oc4cccc5ccccc45)cc3)n2)c1
active: growth inhibition [4] 94%
inactive: growth inhibition [1] 22% | inhibition [2] -10% | inhibition [3] 3% | outcome [5] | outcome [6] | outcome [7] | outcome [8]

COc1ccc(C2CC(=O)C3=C(C2)NC(C)=C(C(=O)OC(C)C)C3c2ccc(O)cc2)cc1OC (configuration not stated)
inactive: inhibition [2] -1% | inhibition [3] -3% | outcome [5] | outcome [6] | outcome [7] | outcome [8]
active: growth inhibition [1] 98% | growth inhibition [4] 99%

Cc1cc(N2CCCC2)nc(Nc2ccc(NC(=O)COc3ccccc3)cc2)n1
inactive: inhibition [2] 43% | inhibition [3] 4% | outcome [5] | outcome [6] | outcome [7] | outcome [8]
active: growth inhibition [1] 86% | growth inhibition [4] 101%

NCc1ccc(CNCc2cccc(-c3cccc(-c4nc5ccc(F)cc5[nH]4)c3)c2)cc1
active: growth inhibition [4] 101%
inactive: growth inhibition [1] 34% | inhibition [2] 15% | inhibition [3] -2% | outcome [5] | outcome [6] | outcome [7] | outcome [8]

CN1CCC(c2csc3ccc(NC(=O)Nc4ccc(-c5ccncc5)c5ccccc45)cc23)CC1
active: growth inhibition [1] 71% | growth inhibition [4] 98%
inactive: inhibition [2] 8% | inhibition [3] 0% | outcome [5] | outcome [6] | outcome [7] | outcome [8]

CCNc1cc(C(=O)N[C@@H](Cc2ccccc2)[C@H](O)CNC2CCC(F)(F)CC2)c(F)c(N2CCCCS2(=O)=O)c1
inactive: inhibition [2] -5% | inhibition [3] -1% | outcome [5] | outcome [6] | outcome [7] | outcome [8]
active: growth inhibition [1] 97% | growth inhibition [4] 100%

Cc1cc(N(C)C2CCN(CC3CCCCC3)C2)nc(Nc2ccc(Br)cc2)n1 (configuration not stated)
active: growth inhibition [4] 98%
inactive: growth inhibition [1] 38% | inhibition [2] 14% | inhibition [3] -1% | outcome [5] | outcome [6] | outcome [7] | outcome [8]

CNc1nc(NN=Cc2ccccc2Cl)nc(Nc2cccc(C(F)(F)F)c2)n1
inactive: growth inhibition [1] -9% | inhibition [2] 12% | inhibition [3] 0% | outcome [5] | outcome [6] | outcome [7] | outcome [8]
active: growth inhibition [4] 84%

CCCCCC(=O)N1CCOC(CCN2CCc3c(c4ccccc4n3C)C2)(c2ccc(Cl)c(Cl)c2)C1 (configuration not stated)
inactive: inhibition [2] 24% | inhibition [3] 1% | outcome [5] | outcome [6] | outcome [7] | outcome [8]
active: growth inhibition [1] 80% | growth inhibition [4] 95%

Cc1cccc2[nH]c(-c3ccc(-c4ccc(CNCCCN5CCCC5=O)cc4)cc3)nc12
active: growth inhibition [4] 100%
inactive: growth inhibition [1] 47% | inhibition [2] 7% | inhibition [3] -5% | outcome [5] | outcome [6] | outcome [7] | outcome [8]

CCCC(CNCc1cccc(OCC)c1)CNc1cc(=O)c2ccccc2[nH]1 (configuration not stated)
active: growth inhibition [1] 97% | growth inhibition [4] 101%
inactive: inhibition [2] -4% | inhibition [3] 4% | outcome [5] | outcome [6] | outcome [7] | outcome [8]

O=C(N[C@H]1CCN(Cc2ccc(OCCCN3CCCCC3)cc2)C1)c1ccc(Oc2ccccc2)cc1
active: inhibition [2] 56% | growth inhibition [4] 96%
inactive: growth inhibition [1] 11% | inhibition [3] 6% | outcome [5] | outcome [6] | outcome [7] | outcome [8]

OCCN1CCN(Cc2cccc(-c3cccc(-c4nc5ccc(F)cc5[nH]4)c3)c2)CC1
inactive: inhibition [2] 41% | inhibition [3] -2% | outcome [5] | outcome [6] | outcome [7] | outcome [8]
active: growth inhibition [1] 99% | growth inhibition [4] 102%

CCc1sc(N2CCN(C)CC2)nc1C(=O)Nc1ccc(F)cc1C(F)(F)F
active: growth inhibition [1] 98% | growth inhibition [4] 101%
inactive: inhibition [2] -1% | inhibition [3] 5% | outcome [5] | outcome [6] | outcome [7] | outcome [8]

O=C(NC1CCN(CC2(c3ccccc3)CCCC2)CC1)c1[nH]ncc1Cl
active: growth inhibition [1] 87% | growth inhibition [4] 83%
inactive: inhibition [2] -3% | inhibition [3] 5% | outcome [5] | outcome [6] | outcome [7] | outcome [8]

O=C(c1ccc([N+](=O)[O-])o1)N1CCN(c2nc3c(Cl)cccc3s2)CC1
active: growth inhibition [1] 87% | growth inhibition [4] 91%
inactive: inhibition [2] -12% | inhibition [3] 6% | outcome [5] | outcome [6] | outcome [7] | outcome [8]

O=C(NCc1cccc(C(F)(F)F)c1)C(c1cc2ccccc2o1)N1CCN(C(c2ccccc2)c2ccccc2)CC1 (configuration not stated)
inactive: inhibition [2] -4% | inhibition [3] 0% | outcome [5] | outcome [6] | outcome [7] | outcome [8]
active: growth inhibition [1] 80% | growth inhibition [4] 91%

CN1CCCN(c2ccnc3cc4c(cc23)N(C(=O)c2ccc(Cl)cc2)CC4)CC1
inactive: growth inhibition [1] 0% | inhibition [2] 0% | inhibition [3] 4% | outcome [5] | outcome [6] | outcome [7] | outcome [8]
active: growth inhibition [4] 100%

C#C[C@H]1O[C@@H](n2cnc3c(Nc4cc(Br)cc(C(F)(F)F)c4)ncnc32)[C@H](O)[C@@H]1O
active: growth inhibition [1] 56% | growth inhibition [4] 94%
inactive: inhibition [2] 21% | inhibition [3] 4% | outcome [5] | outcome [6] | outcome [7] | outcome [8]

O=C(Nc1ccc(OC2CCN(Cc3ccsc3)CC2)c(Cl)c1)c1ccc(F)cc1
inactive: inhibition [2] 31% | inhibition [3] 0% | outcome [5] | outcome [6] | outcome [7] | outcome [8]
active: growth inhibition [1] 83% | growth inhibition [4] 98%

O=[N+]([O-])c1ccc(CNCCCCCCNCc2ccc([N+](=O)[O-])c3ccccc23)c2ccccc12
inactive: inhibition [3] 0% | outcome [5] | outcome [6] | outcome [7] | outcome [8]
active: growth inhibition [1] 98% | inhibition [2] 88% | growth inhibition [4] 102%

CCN(CC)CC#Cc1ccc2[nH]c(C)c(Cl)c(=O)c2c1
active: growth inhibition [1] 95% | growth inhibition [4] 96%
inactive: inhibition [2] 11% | inhibition [3] -6% | outcome [5] | outcome [6] | outcome [7] | outcome [8]

COc1ccccc1CCNc1nc(C)cc(NCCC(=O)Nc2ccccc2)n1
inactive: growth inhibition [1] 24% | inhibition [2] 7% | inhibition [3] 0% | outcome [5] | outcome [6] | outcome [7] | outcome [8]
active: growth inhibition [4] 101%

COc1cc(CN2CCC(C(=O)Nc3ccc(-c4cccc(C)c4)cc3)CC2)ccc1O
inactive: inhibition [2] 25% | inhibition [3] 3% | outcome [5] | outcome [6] | outcome [7] | outcome [8]
active: growth inhibition [1] 85% | growth inhibition [4] 100%

Cc1cc2c(cc1C(F)(F)F)N(C(=O)Nc1cc(OCCN(C(C)C)C(C)C)cc(C(F)(F)F)c1)CC2
active: growth inhibition [1] 86% | growth inhibition [4] 100%
inactive: inhibition [2] 42% | inhibition [3] -2% | outcome [5] | outcome [6] | outcome [7] | outcome [8]

COc1ccc(-c2ccc(NC(=O)c3ccccc3)cc2)cc1CN1CCCN(C)CC1
active: growth inhibition [4] 92%
inactive: growth inhibition [1] 17% | inhibition [2] 24% | inhibition [3] 3% | outcome [5] | outcome [6] | outcome [7] | outcome [8]

S=C(NCCCCCN1CCC(c2c[nH]c3ccccc23)CC1)Nc1cc(Cl)cc(Cl)c1
active: growth inhibition [4] 100%
inactive: growth inhibition [1] 35% | inhibition [2] 25% | inhibition [3] -4% | outcome [5] | outcome [6] | outcome [7] | outcome [8]

COc1cc(Cl)c(C)cc1N(Cc1ccccc1-c1ccccc1)S(=O)(=O)c1ccc(C(F)(F)F)cc1
active: growth inhibition [1] 62% | growth inhibition [4] 90%
inactive: inhibition [2] 23% | inhibition [3] -2% | outcome [5] | outcome [6] | outcome [7] | outcome [8]

N#Cc1cccc(NC(=O)Nc2ccc3c(c2)CCN(C2CCC2)CC3)c1
active: growth inhibition [4] 91%
inactive: growth inhibition [1] 26% | inhibition [2] 22% | inhibition [3] -3% | outcome [5] | outcome [6] | outcome [7] | outcome [8]

O=C(NCCc1ccccc1F)c1ccc(N2CCN(c3ccncc3)CC2)cn1
active: growth inhibition [4] 93%
inactive: growth inhibition [1] 18% | inhibition [2] 8% | inhibition [3] -2% | outcome [5] | outcome [6] | outcome [7] | outcome [8]

COc1ccc2nccc(N(C)CC3(O)CCC(NCc4ccc5c(n4)NC(=O)CS5)CC3)c2n1 (configuration not stated)
inactive: growth inhibition [1] 23% | inhibition [2] 1% | inhibition [3] -1% | outcome [5] | outcome [6] | outcome [7] | outcome [8]
active: growth inhibition [4] 98%

COc1cc2c(cc1C(F)(F)F)N(C(=O)Nc1cc(OC(F)(F)F)cc(-c3cccnc3)c1)CC2
inactive: growth inhibition [1] 49% | inhibition [3] -3% | outcome [5] | outcome [6] | outcome [7] | outcome [8]
active: inhibition [2] 55% | growth inhibition [4] 100%

O=C(NCCN1CCCC1)c1cccc(-c2ccc(-c3nc4ccccc4[nH]3)s2)c1
active: growth inhibition [4] 96%
inactive: growth inhibition [1] 13% | inhibition [2] 27% | inhibition [3] 4% | outcome [5] | outcome [6] | outcome [7] | outcome [8]
